Laboratory results taken from ChEMBL document CHEMBL3988442, “University of Dundee, Small-Polar-MMV Screening Library” (2021).
In all, about 38,000 compounds went through this assay and about 1,200 (3.2%) showed an effect of 50% or more. The median lay at about -58%. This excerpt belongs to a sample that is enriched for strong results.

These molecules were tested on Plasmodium falciparum (assay: Calibr Malaria Delayed Death Assay SOP). Settings: concentration 4.99e-06 (unit not given; other assays of the set use mol/L).
Assay type: functional, organism-based
Set-up: scale not given: in the data most compounds retested in dose-response had high values

First: O=C(Nc1cnccn1)[C@H]1CC[C@@H]2[C@@H](CCN2Cc2ccccn2)O1.O=C(O)C(F)(F)F
Second: O=C(C1CCOC1)N1CCN(Cc2ccncc2)c2ncccc2C1 (stereo not drawn)
The “Percent Effect” value of the first is lower: -97.13% for the first, -72.96% for the second.

Compared with `COc1cc(C(=O)NCCCO)cc2occc12`, `CCc1[nH]c2ccc(CNC(=O)c3cnc(N)nc3C)cc2c1C` is lower in “Percent Effect” value: -87.71% for the first, -136.6% for the second.

Compared with `Cc1[nH]c2c(F)cccc2c1CC(=O)NC1CCCCNC1=O` (stereo not drawn), `COc1ccccc1C(=O)Nc1c(F)c(C(=O)N2CCCC2)nn1C` is lower in “Percent Effect” value: -28.67% for the first, -139.8% for the second.

First: O=C1CNc2ncnc(Nc3cnn(Cc4cccc(F)c4)c3)c2N1
Second: Cc1cc(C(=O)N2CCNC(=O)C2)c(C)n1Cc1ccccn1
The “Percent Effect” value of the first is lower: -137.4% for the first, -70.27% for the second.

Going from `O=C(Cc1csc(-c2ccco2)n1)N1CCCC1Cn1cccn1` (stereo not drawn) to `CC(CC(=O)N1CCCN(Cc2cscn2)CC1)n1cccc1` (stereo not drawn), the “Percent Effect” value rises from -188.1% to 4.954%.

First: Cc1ccc(CN2CCC3(CCN(S(=O)(=O)c4ccccc4)C3)C2)o1 (stereo not drawn)
Second: Cc1ccc(CN2CCC3(CCCN(S(C)(=O)=O)C3)C2)o1 (stereo not drawn)
The “Percent Effect” value of the first is higher: 79.54% for the first, -70.82% for the second.

Going from `CCS(=O)(=O)N1CCC2(CN(Cc3ccc(C)o3)C2)C1` to `CCCC(O)CN1CCC(=O)N(CC)Cc2cc3c(cc21)OCO3` (stereo not drawn), the “Percent Effect” value rises from -57.27% to -23.81%.

First: O=C(c1cccs1)N1CC[C@H](O)[C@@H]1Cc1ccccc1
Second: CCCc1nc2c(c(C)c(C)n2Cc2ccccn2)c(N)c1CC
The “Percent Effect” value of the first is lower: -5.522% for the first, 58.37% for the second.

First: COC(=O)CN1Cc2cc3c(cc2NCCC1=O)OCO3
Second: Cn1cc(I)c(C(=O)NC2CCCCC2)n1
The “Percent Effect” value of the first is higher: -54.83% for the first, -69.52% for the second.

Going from `Cc1c(C)n(Cc2ccncc2)c2nc3c(c(N)c12)CCCC3` to `Cc1c(C)n(Cc2ccncc2)c2nc3c(c(N)c12)CCCCCC3`, the “Percent Effect” value rises from -16.59% to 27.24%.

First: CCCc1nc2c(c(C)c(C)n2Cc2ccncc2)c(N)c1CC
Second: CCCc1nc2c(c(C)c(C)n2Cc2cccnc2)c(N)c1CC
The “Percent Effect” value of the first is lower: 59.32% for the first, 64.11% for the second.

First: Cc1c(C)n(Cc2ccccn2)c2nc3c(c(N)c12)CCCCCC3
Second: Cc1c(C)n(Cc2ccccn2)c2nc3c(c(N)c12)CCCCC3
The “Percent Effect” value of the first is higher: 58.63% for the first, 22.61% for the second.

Going from `CCc1nc2c(c(C)c(C)n2Cc2cccnc2)c(N)c1C` to `Cc1c(C)n(Cc2ccccn2)c2nc3c(c(N)c12)CCCC3`, the “Percent Effect” value rises from 18.39% to 45.51%.

Compared with `Cc1c(C)n(-c2ccccn2)c2nc3c(c(N)c12)CCCC3`, `CCc1cc(NCCc2cccnc2)n2nc(C)c(C)c2n1` is lower in “Percent Effect” value: 19.64% for the first, -66.72% for the second.
